From PubChem BioAssay AID434936 (National Center for Advancing Translational Sciences (NCATS), 2010) come the findings set out here.

Structures are written as SMILES. Values joined by “and” are separate entries in the source; they are usually repeats but may differ in a detail not shown here. Identical values can stand only once. Inconclusive results are not listed. Active and inactive are the calls of the source. The call rests on the fitted dose curve; in most records, active means well fitted curve in either direction with a large enough effect; inconclusive means small, poorly fitted or top-dose-only effect; inactive means flat fitted curve, though single readings scatter.

The target of the assay is Neuropeptide S receptor (Homo sapiens) (UniProt Q6W5P4). Description: Confirmation Concentration-Response Assay for Antagonists of the Neuropeptide S Receptor: Robust Characterization of cAMP Signal Transduction. As to conditions: CHO-NPSR cells, NPS-stimulated cAMP TR-FRET; series mostly up to 50.7 µM. An excerpt: NIH Chemical Genomics Center [NCGC] NIH Molecular Libraries Probe Production centers Network [MLPCN] MLPCN Grant: X01-DA026210-01 Assay Submitter (PI): Heilig, Markus Alexander NCGC Assay Overview: Neuropeptide S receptor (NPSR), previously known as GPR154, is a recently de-orphanized G protein coupled receptor. Its endogenous ligand is the 20 amino acids peptide Neuropeptide S (NPS). […] NPS and its receptor are found in various tissues. Specifically they are highly expressed in brain areas that have been implicated in modulation of arousal, stress and anxiety. Central administration of NPS in mice produces an unusual profile of activity by inducing wakefulness and arousal, while at the same time suppressing anxiety. Therefore, NPSR may represent a novel drug target for the treatment of sleep and anxiety disorders. To identify NPSR antagonists, we developed a cell-based cAMP assay. NPS can stimulate the production of cAMP in Chinese hamster ovary cells stably expressing NPS receptor. This change in intracellular cAMP level can be detected by a homogeneous LANCE cAMP assay based on the TR-FRET (time resolved fluorescence resonance energy transfer) between a europium-labeled cAMP tracer complex and a cAMP-specific antibody labeled with Alexa Fluor 647. The europium-labeled cAMP tracer complex is formed by the tight interaction between Biotin-cAMP (b-cAMP) and streptavidin labeled with Europium-W8044 chelate (Eu-SA). Light pulse at 320 nm excites the europium of the cAMP tracer and the energy emitted is transferred to the Alexa molecule bound to the cAMP antibody, generating a TR-FRET signal at 665 nm. Residual energy from the europium will produce a light at 620 nm. The native unlabeled cAMP from cell lysates competes with the europium-cAMP tracer for antibody binding and reversely reduces the emission signal of Alexa by interrupting FRET between the two labeled molecules. Both emission signals from the FRET donor (620 nm) and the acceptor (665 nm) can be detected by a plate reader in the TRF mode. Expression of result in fluorescence ratio (665 nm/620 nm) helps to normalize differences due to cell density and reagent dispensing. This assay was successfully optimized to a 1536-well plate format. Select compounds from the primary screen (AID 1461) were chosen for confirmation based on potency, efficacy, SAR, and activity across other assays in PubChem and at NCGC. Other compounds are analogs of active compounds from the primary screen. This particular assay uses a high density of sampling across concentration-response space to establish more confidence estimates of potency.
Neuropeptide S receptor (Homo sapiens), sequence (Q6W5P4 whole entry, looked up): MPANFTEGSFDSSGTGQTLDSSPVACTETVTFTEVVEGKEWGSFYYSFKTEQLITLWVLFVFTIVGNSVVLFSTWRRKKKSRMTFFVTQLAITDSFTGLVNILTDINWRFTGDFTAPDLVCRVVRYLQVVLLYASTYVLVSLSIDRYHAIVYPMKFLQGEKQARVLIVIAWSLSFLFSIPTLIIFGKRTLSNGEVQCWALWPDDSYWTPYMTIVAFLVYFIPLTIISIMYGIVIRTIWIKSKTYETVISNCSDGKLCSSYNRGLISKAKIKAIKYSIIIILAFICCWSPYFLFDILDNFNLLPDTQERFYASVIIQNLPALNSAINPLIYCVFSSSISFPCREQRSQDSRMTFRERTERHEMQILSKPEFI
NCGC Assay Protocol Summary: A Chinese hamster ovary (CHO) cell line stably expressing the NPS receptor (CHO-NPSR) was obtained from Dr. Heilig lab at NIAAA and maintained in F-12 Kaighn's media (Invitrogen, Carlsbad, CA, 21127) supplemented with 10 % FBS, 100 units/ml penicillin, 100 ug/ml streptomycin and 250 ug/ml geneticin at 37C, 5% CO2 in a humidified atmosphere. Before the assay, aliquots of cells were frozen and stored at -135C. The assay was performed in 1536-well format. Data are reported for both the ratio of the two emission wavelengths, and also for the component 'donor' channel, Em2=620. […] IC50 values were determined from concentration-response data modeled with the standard Hill equation. NPS 1536-well assay protocol: (1) Fresh or frozen CHO-NPSR cells were suspended in F-12 Kaighn's media supplemented with 10 % FBS, 100 units/ml penicillin and 100 ug/ml streptomycin. Cells were plated at 4 ul/well (1200 cells) to white, tissue culture treated 1536-well plates, and then cultured at 37C, 5 % CO2 for 16 to 30 hours. (2) Add 23 nl/well of compound in DMSO solution. The final titration for each compound was between 0.6 nM and 46 uM. […]
In the case of `COc1cccc(C2c3c(ncn(-c4ccccc4Cl)c3=N)Oc3ccc4ccccc4c32)c1` (stereo not given), the Potency is 8.67 µM (active).

On to `Cc1nc2ccccn2c1P(=O)(c1ccccc1)c1ccccc1`, for which the Potency result is “inactive”. The same measure for `CCOC(=O)c1ccc(-n2cnc3c(c2=N)C(c2cccc(OC)c2)c2c(ccc4ccccc24)O3)cc1` (stereo not given): 10.9 µM (active); for `COc1cccc(C2c3c(ncn(-c4cccc(F)c4)c3=N)Oc3ccc4ccccc4c32)c1` (stereo not given): 3.87 µM (active). Under `COc1cccc(C2c3c(ncn(-c4ccc5c(c4)OCO5)c3=N)Oc3ccc4ccccc4c32)c1` (stereo not given) stands 4.34 µM (active). `COc1cccc(C2c3c(ncn(CCCN4CCOCC4)c3=N)Oc3ccc4ccccc4c32)c1` (stereo not given): the Potency is 4.87 µM (active). The same measure for `N=c1c2c(ncn1-c1ccccc1)Oc1ccc3ccccc3c1C2c1ccc2c(c1)OCCO2` (stereo not given): 2.18 µM (active). On to `COc1cccc(C2c3c(ncn(-c4ccccc4SC)c3=N)Oc3ccc4ccccc4c32)c1` (stereo not given), for which the Potency was 4.87 µM (active). On to `COc1cccc(C2c3c(ncn(-c4ccc(C(C)(C)C)cc4)c3=N)Oc3ccc4ccccc4c32)c1` (stereo not given), for which the Potency is 12.2 µM (active). As to `COc1cccc(C2c3c(ncn(-c4ccc(F)cc4)c3=N)Oc3ccc4ccccc4c32)c1` (stereo not given), the Potency is 12.2 µM (active).

Take `COc1ccc(C2c3c(nc(CCc4ccccc4)[nH]c3=O)Oc3ccc4ccccc4c32)cc1OC` (stereo not given): the Potency result was “inactive”.

As to `COc1cccc(C2c3c(ncn(-c4ccc(C#N)cc4)c3=N)Oc3ccc4ccccc4c32)c1` (stereo not given), the Potency was 12.2 µM (active). On to `CCOC(=O)CCCC(=O)Nc1ncnc2c1C(c1ccccc1)c1c(ccc3ccccc13)O2` (stereo not given), for which the Potency was 2.44 µM (active). The same measure for `COc1cccc(C2c3c(ncn(-c4ccncc4)c3=N)Oc3ccc4ccccc4c32)c1` (stereo not given): 13.7 µM (active). On to `N=c1c2c(ccn1Cc1ccccc1)Oc1ccc3ccccc3c1C2c1ccccc1` (stereo not given), for which the Potency is 2.18 µM (active). Under `COc1cccc(C2c3c(ncn(-c4ccc(Br)cc4)c3=N)Oc3ccc4ccccc4c32)c1` (stereo not given) stands 12.2 µM (active); under `CCOc1ccc(C2c3c(ncn(-c4ccccc4)c3=N)Oc3ccc4ccccc4c32)cc1OCC` (stereo not given), 3.45 µM (active). With `COc1ccc(C2c3c(N)nc(CCc4ccccc4)nc3Oc3ccc4ccccc4c32)cc1OC` (stereo not given), the Potency is 24.4 µM (active). For `S=P(c1ccccc1)(c1ccccc1)c1c[n+](C/C=C/c2ccccc2)c2ccccn12`, the Potency was 0.56 µM (active). Under `COc1ccc2c(c1)Oc1ncn(CCN3CCOCC3)c(=N)c1C2c1ccc(OC)c(OC)c1` (stereo not given) stands 13.7 µM (active). Consider `COc1cccc(C2c3c(ncn(-c4ccccn4)c3=N)Oc3ccc4ccccc4c32)c1` (stereo not given), for which the Potency is 17.3 µM (active). Under `COc1cccc(C2c3c(ncn(-c4ccccc4-c4ccccc4)c3=N)Oc3ccc4ccccc4c32)c1` (stereo not given) stands 15.4 µM (active); under `COc1cccc(C2c3c(ncn(-c4ccc(C)cc4)c3=N)Oc3ccc4ccccc4c32)c1` (stereo not given), 8.67 µM (active); under `O=C(Cc1ccccc1)Nc1ncnc2c1C(c1ccccc1)c1c(ccc3ccccc13)O2` (stereo not given), 2.74 µM (active). Under `COc1ccc(C2c3c(ncn(CCN4CCOCC4)c3=N)Oc3ccc4ccccc4c32)cc1OC` (stereo not given) stands 2.74 µM (active).

In the case of `CCOC(=O)CCC(=O)Nc1ncnc2c1C(c1ccccc1)c1c(ccc3ccccc13)O2` (stereo not given), the Potency was 3.45 µM (active). For `COc1cccc(C2c3c(ncn(-c4ccccc4)c3=N)Oc3ccc4ccccc4c32)c1` (stereo not given), the Potency was 8.67 µM (active) and 1.54 µM (active). For the compound `COc1ccc(C2c3c(ncn(CCc4ccccc4)c3=N)Oc3ccc4ccccc4c32)cc1OC` (stereo not given), the Potency is 27.4 µM (active).

Turning to `COc1cccc(C2c3c(ncn(-c4ccc(NC(C)=O)cc4)c3=N)Oc3ccc4ccccc4c32)c1` (stereo not given), the Potency was 12.2 µM (active). In the case of `COc1cccc(C2c3c(ncn(-c4cccc(Cl)c4)c3=N)Oc3ccc4ccccc4c32)c1` (stereo not given), the Potency was 8.67 µM (active).

`COc1ccc(C2c3c(n(CCCc4ccccc4)cnc3=N)Oc3ccc4ccccc4c32)cc1OC` (stereo not given): the Potency was 24.4 µM (active). Under `S=P(c1ccccc1)(c1ccccc1)c1nc(CCCc2ccccc2)n2ccccc12` stands “inactive”. The same measure for `Cc1nc2ccccn2c1C(O)(c1ccccc1)c1ccccc1`: “inactive”. `COc1cccc(C2c3c(ncn(-c4cccc(Br)c4)c3=N)Oc3ccc4ccccc4c32)c1` (stereo not given): the Potency was 12.2 µM (active). For `COc1cccc(C2c3c(ncn(-c4ccccc4C(C)(C)C)c3=N)Oc3ccc4ccccc4c32)c1` (stereo not given), the Potency was 12.2 µM (active). The same measure for `N#CC1=C(NC=NCc2ccccc2)Oc2ccc3ccccc3c2C1c1ccccc1` (stereo not given): 1.37 µM (active); for `COc1ccc(C2c3ccc4ccccc4c3Oc3ncn(CCN4CCOCC4)c(=N)c32)cc1OC` (stereo not given): 30.7 µM (active).

Consider `COc1cccc(C2c3c(ncn(-c4ccccc4C)c3=N)Oc3ccc4ccccc4c32)c1` (stereo not given), for which the Potency is 6.88 µM (active).

Consider `COc1cccc(C2c3c(ncn(-c4ccccc4)c3=N)Oc3ccc4ccccc4c32)c1OC` (stereo not given), for which the Potency is 4.34 µM (active).

Regarding `COc1ccccc1C1c2c(ncn(-c3ccccc3)c2=N)Oc2ccc3ccccc3c21` (stereo not given), the Potency was 4.34 µM (active).
